Assay [1] can be described thus: qHTS assay to identify small molecule antagonists of the sonic hedgehog signaling (Shh) pathway (AID 1259369). Also: nearly all actives have a fitted effect of over 45% in size. The gist of the method:
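Inhibition of Shh signalling is measured as reduced Gli1-response-element firefly luciferase output in an NIH/3T3-derived stable reporter clone stimulated with conditioned medium for 24hr.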
A general note: In qHTS, concentration-response curves come from the screen itself.

Assay [2] deals with Estrogen receptor beta (Homo sapiens) (UniProt Q92731). The assay is described as follows: qHTS assay to identify small molecule agonists of the estrogen receptor beta (ER-beta) signaling pathway (AID 1259377; active = well fitted activation curve with a large enough effect in the signal ratio in the repeat runs, not every such curve was filed as active; the % refers to the signal ratio). The gist of the method:
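ER-beta-UAS-bla HEK293T (GripTite) cells carrying a UAS-driven beta-lactamase reporter, in medium with 2% charcoal-stripped FBS, were exposed to compounds for 16 hr at 37C; LiveBLAzer B/G FRET substrate was then added and fluorescence read after 2 hours at room temperature.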

For assay [3] the target is unchanged. The assay is described as follows: qHTS assay to identify small molecule antagonists of the estrogen receptor beta (ER-beta) signaling pathway (AID 1259378; active = well fitted inhibition curve with a large enough effect in the signal ratio in the repeat runs, not every such curve was filed as active; the % refers to the signal ratio). The gist of the method:
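ER-beta-UAS-bla HEK293T (GripTite) cells in 2% charcoal-stripped FBS medium were preincubated 6 hr at 37C, dosed with compound, then stimulated with 1 nM E2 (final) for 16 hr; beta-lactamase reporter read by B/G FRET fluorescence after 2 hr substrate loading.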

Assay [4] can be described thus: qHTS assay to identify small molecule agonists of the androgen receptor (AR) signaling pathway in the presence of an antagonist - cell viability counter screen (AID 1259379; active = well fitted curve in the direction sought with a large enough effect in the repeat runs; an effect the other way counts as inactive or inconclusive;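 also: MDA-kb2 human breast cancer cells carrying an MMTV luciferase reporter; series mostly up to about 92 µM; nearly all actives have a fitted effect of over 25% in size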). The procedure, abridged: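 Fluorescence from CellTiter-Fluor, added after 15 hr and read 1 hr later, gave cell viability. Cells were MDA-kb2 exposed to compounds (15 concentrations) in the presence of 3.0uM nilutamide at 37C, 0% CO2.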

Assay [5] in a line: qHTS assay to identify small molecule agonists of the estrogen receptor beta (ER-beta) signaling pathway - cell viability counter screen (AID 1259380; active = well fitted curve in the direction sought with a large enough effect in the repeat runs; an effect the other way counts as inactive or inconclusive; also: nearly all actives have a fitted effect of over 30% in size). The procedure, abridged:
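Same-well viability counter screen. Cells: ER-beta-UAS-bla HEK293T, plated 6 hr before compound, in 2% charcoal-stripped FBS. Compound exposure 16 hr, 37C; viability by CellTiter-Glo luminescence after 30 min at room temperature.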

Assay [6] can be described thus: qHTS assay to identify small molecule antagonists of the estrogen receptor beta (ER-beta) signaling pathway - cell viability counter screen (AID 1259382; active = well fitted curve in the direction sought with a large enough effect in the repeat runs; an effect the other way counts as inactive or inconclusive; also: series mostly up to about 92 µM; nearly all actives have a fitted effect of over 55% in size). The gist of the method: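 Following a 6 hr plating period, HEK293T cells carrying a UAS-driven beta-lactamase reporter under ER-beta control received compounds and 1nM E2 (final). After 16 hr at 37C and 2 hr substrate loading, CellTiter-Glo luminescence indicated viability.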

The target of assay [7] is Estrogen receptor (Homo sapiens) (UniProt P03372). As to the kind of experiment: qHTS assay to identify small molecule agonists of the estrogen receptor alpha (ER-alpha) signaling pathway in the presence of an antagonist (AID 1259383). Also: top concentration of the series differs between compounds; nearly all actives have a fitted effect of over 15% in size. The gist of the method: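 Cells are hormone-deprived for 5 days (charcoal-stripped FBS, no phenol red), plated for 24hr, spiked with 10.0nM ICI-182,780, then dosed at 15 concentrations. After 22hr at 37C, ONE-Glo luminescence reports ERE-luciferase activity.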
Sequence of Estrogen receptor (Homo sapiens) (P03372 whole entry, looked up): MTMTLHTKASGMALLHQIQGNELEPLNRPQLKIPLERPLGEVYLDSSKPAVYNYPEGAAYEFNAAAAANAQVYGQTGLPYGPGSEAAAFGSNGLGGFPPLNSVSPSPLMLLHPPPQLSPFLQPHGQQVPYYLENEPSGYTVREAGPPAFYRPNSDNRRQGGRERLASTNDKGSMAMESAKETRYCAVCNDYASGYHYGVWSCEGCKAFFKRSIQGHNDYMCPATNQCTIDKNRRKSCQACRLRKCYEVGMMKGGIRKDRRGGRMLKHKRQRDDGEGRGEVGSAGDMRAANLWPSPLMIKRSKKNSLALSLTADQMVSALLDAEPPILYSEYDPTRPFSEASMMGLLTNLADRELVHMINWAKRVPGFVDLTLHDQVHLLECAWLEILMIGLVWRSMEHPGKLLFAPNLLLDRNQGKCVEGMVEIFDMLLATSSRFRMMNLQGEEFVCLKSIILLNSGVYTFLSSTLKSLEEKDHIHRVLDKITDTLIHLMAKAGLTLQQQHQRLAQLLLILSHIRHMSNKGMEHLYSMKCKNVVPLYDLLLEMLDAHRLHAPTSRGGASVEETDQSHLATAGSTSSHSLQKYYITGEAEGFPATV

Assay [8] in a line: qHTS assay to identify small molecule agonists or antagonists of the thyroid stimulating hormone receptor (TSHR) signaling pathway - wild type cell line counter screen (AID 1259384). The procedure, abridged: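 Wild-type HEK293 cells were plated 18 h at 37 C/5% CO2, pin-dosed with compound plus Ro20-1724 medium, held 30 min at room temperature, then given cAMP-d2 and anti-cAMP-cryptate; fluorescence was read after 1 h. Fifteen concentrations, triplicate.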

Assay [9] concerns the target Thyrotropin receptor (Homo sapiens) (UniProt P16473). The assay is described as follows: qHTS assay to identify small molecule antagonists of the thyroid stimulating hormone receptor (TSHR) signaling pathway (AID 1259385). Also: nearly all actives have a fitted effect of over 20% in size. The procedure, abridged:
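TSHR-HEK293 cells were plated and held 18 h at 37C/5% CO2, then given compound plus Ro20-1724 and stimulated with TSH at 1.5 ng/mL final. After 30 min at room temperature, cAMP was detected with cAMP-d2/anti-cAMP-cryptate (1 h) by fluorescence.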

The nature of assay [10]: qHTS assay to identify small molecule agonists of the estrogen receptor alpha (ER-alpha) signaling pathway in the presence of an antagonist - cell viability counter screen (AID 1259386; active = well fitted curve in the direction sought with a large enough effect in the repeat runs; an effect the other way counts as inactive or inconclusive;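 also: series mostly up to about 92 µM; cells exposed to compounds for 22 h at 37 °C before the viability read; nearly all actives have a fitted effect of over 30% in size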). The gist of the method: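 Cells are starved of estrogens for 5 days in charcoal-stripped serum, seeded for 24hr and co-treated with ICI-182,780 (10.0nM final) and test compounds. After 22hr at 37C, viability is read as CellTiter-Fluor fluorescence.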

Assay [11] has as its target Progesterone receptor (Homo sapiens) (UniProt P06401). As to the kind of experiment: qHTS assay to identify small molecule antagonists of the progesterone receptor (PR) signaling pathway (AID 1346795; active = well fitted inhibition curve with a large enough effect in the signal ratio in the repeat runs, not every such curve was filed as active; the % refers to the signal ratio). The procedure, abridged: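 PR-UAS-bla HEK293T cells carrying a UAS-driven beta-lactamase reporter were plated in medium with 2% charcoal-stripped FBS and rested 6 hr at 37C. Compounds were added with 1 nM R5020 (final) for 16 hr, then FRET substrate loaded 2 hr at room temperature.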

A short description of assay [12]: qHTS assay to identify small molecule antagonists of the progesterone receptor (PR) signaling pathway - cell viability counter screen (AID 1346798; active = well fitted curve in the direction sought with a large enough effect in the repeat runs; an effect the other way counts as inactive or inconclusive; also: series mostly up to about 92 µM; nearly all actives have a fitted effect of over 50% in size). The gist of the method:
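PR-UAS-bla HEK293T cells in medium with 2% charcoal-stripped FBS were treated with compounds plus R5020 for 16 hr at 37C. Cell viability was then read by CellTiter-Glo luminescence after 30 min at room temperature in the same wells.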

The nature of assay [13]: qHTS assay to identify small molecule agonists of the progesterone receptor (PR) signaling pathway - cell viability counter screen (AID 1346799). Also: nearly all actives have a fitted effect of over 45% in size. The gist of the method: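 PR-UAS-bla HEK293T cells, 3,000 per well in medium with 2% charcoal-stripped FBS, were preincubated 6 hr at 37C, then exposed to compounds for 16 hr; viability was read as CellTiter-Glo luminescence after 30 min at room temperature.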

Assay [14] is described as follows: qHTS assay to identify small molecule agonists of the TGF-beta/Smad signaling pathway - cell viability counter screen (AID 1346829; active = well fitted curve in the direction sought with a large enough effect in the repeat runs; an effect the other way counts as inactive or inconclusive; also: top concentration of the series differs between compounds; nearly all actives have a fitted effect of over 45% in size). The gist of the method: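 After overnight seating at 37 C and 5% CO2, reporter cells got compounds for 5 hr and FRET substrate for 2 hr; cell viability then came from CellTiter-Glo luminescence.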
A short description of assay [15]: qHTS assay to identify small molecule agonists of the TGF-beta/Smad signaling pathway (AID 1346859; active = well fitted activation curve with a large enough effect in the signal ratio in the repeat runs, not every such curve was filed as active; the % refers to the signal ratio; also: series mostly up to about 77 µM). The gist of the method:
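HEK 293T cells stably carrying a beta-lactamase reporter driven by the Smad binding element were seeded overnight, exposed to DMSO-dissolved compounds for 5 hr at 37 C, 5% CO2, then loaded with FRET substrate for 2 hr at room temperature.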

Assay [16] addresses Thyrotropin-releasing hormone receptor (Homo sapiens) (UniProt P34981). As to the kind of experiment: qHTS assay to identify small molecule antagonists of the thyrotropin-releasing hormone receptor (TRHR) signaling pathway (AID 1346877; active = well fitted inhibition curve with a large enough effect in the repeat runs, not every such curve was filed as active; also: series mostly up to about 51 µM). The gist of the method:
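Cells (TRHR-HEK293) are plated and kept 18 h at 37 °C/5% CO2. A calcium-sensitive dye is added for 2 h, compound follows for 5 min at room temperature, and TRH is then given at 1 nM final.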

For assay [17] the target is unchanged. The assay is described as follows: qHTS assay to identify small molecule agonists of the thyrotropin-releasing hormone receptor (TRHR) signaling pathway (AID 1346891). Also: series mostly up to about 58 µM. The procedure, abridged: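 TRHR-expressing HEK293 cells were plated 18 h at 37 °C/5% CO2, loaded with calcium dye 2 h at 37 °C, then given compound in DMSO; fluorescence was read kinetically for 3 min at 1 s intervals.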

Assay [18] has as its target Progesterone receptor (Homo sapiens) (UniProt P06401). As to the kind of experiment: qHTS assay to identify small molecule agonists of the progesterone receptor (PR) signaling pathway (AID 1346784). Also: nearly all actives have a fitted effect of over 30% in size. Also: potency is read from the fitted curve at half-maximal effect. The gist of the method:
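PR-UAS-bla HEK 293T cells carrying a UAS-driven beta-lactamase reporter were seeded in medium with 2% charcoal-stripped FBS, preincubated 6 hr at 37C, then exposed to compounds in DMSO for 16 hr; agonism was read by LiveBLAzer B/G FRET fluorescence.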

Assay [19] can be described thus: qHTS assay to identify small molecule antagonists of the TGF-beta/Smad signaling pathway - cell viability counter screen (AID 1346824; active = well fitted curve in the direction sought with a large enough effect in the repeat runs; an effect the other way counts as inactive or inconclusive; also: nearly all actives have a fitted effect of over 50% in size). The procedure, abridged:
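SBE-bla HEK 293T cells were plated overnight at 37 C, then given compounds in DMSO plus TGF-beta1 (added as 0.25 ng/mL solution) for 5 hr. After the bla read, CellTiter-Glo was added to the same wells and luminescence read after 30 min at room temperature.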

Inconclusive results are not listed. Some structures have more than one record in an assay (separate samples or runs), and their calls can disagree. Activity calls are given as the source filed them. Unless noted, calls follow the shape of the full dose curve.

Sequence of Thyrotropin receptor (Homo sapiens) (P16473 whole entry, looked up): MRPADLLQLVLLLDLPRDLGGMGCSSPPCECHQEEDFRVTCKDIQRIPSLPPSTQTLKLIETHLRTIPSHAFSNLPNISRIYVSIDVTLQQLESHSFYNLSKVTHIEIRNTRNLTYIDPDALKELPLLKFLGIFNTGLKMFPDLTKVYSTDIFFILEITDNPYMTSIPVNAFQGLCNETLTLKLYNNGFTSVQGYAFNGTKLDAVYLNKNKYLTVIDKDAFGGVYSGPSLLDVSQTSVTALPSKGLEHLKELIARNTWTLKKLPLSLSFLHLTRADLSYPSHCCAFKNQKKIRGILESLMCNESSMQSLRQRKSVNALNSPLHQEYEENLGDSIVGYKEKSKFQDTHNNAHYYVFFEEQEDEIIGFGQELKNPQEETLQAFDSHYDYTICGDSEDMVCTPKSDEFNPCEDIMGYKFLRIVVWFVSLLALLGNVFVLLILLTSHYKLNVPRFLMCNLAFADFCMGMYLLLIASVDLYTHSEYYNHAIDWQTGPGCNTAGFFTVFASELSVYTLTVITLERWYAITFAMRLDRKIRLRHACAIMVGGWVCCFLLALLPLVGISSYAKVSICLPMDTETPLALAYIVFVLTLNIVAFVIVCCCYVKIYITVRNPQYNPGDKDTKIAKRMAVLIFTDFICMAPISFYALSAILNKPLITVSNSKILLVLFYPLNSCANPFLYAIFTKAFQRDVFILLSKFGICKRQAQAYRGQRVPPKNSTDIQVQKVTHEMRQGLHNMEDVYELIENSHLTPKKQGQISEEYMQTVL
Sequence of Thyrotropin-releasing hormone receptor (Homo sapiens) (P34981 whole entry, looked up): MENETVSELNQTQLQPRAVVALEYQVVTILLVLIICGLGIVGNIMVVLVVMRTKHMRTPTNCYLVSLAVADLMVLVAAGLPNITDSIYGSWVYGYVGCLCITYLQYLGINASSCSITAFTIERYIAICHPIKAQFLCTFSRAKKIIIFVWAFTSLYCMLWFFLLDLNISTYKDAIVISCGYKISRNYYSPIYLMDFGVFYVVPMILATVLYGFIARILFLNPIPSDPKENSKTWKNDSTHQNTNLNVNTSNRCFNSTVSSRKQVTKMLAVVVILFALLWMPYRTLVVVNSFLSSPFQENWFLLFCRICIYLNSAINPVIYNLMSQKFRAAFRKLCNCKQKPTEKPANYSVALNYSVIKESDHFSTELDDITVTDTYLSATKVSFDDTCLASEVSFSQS
Sequence of Progesterone receptor (Homo sapiens) (P06401 whole entry, looked up): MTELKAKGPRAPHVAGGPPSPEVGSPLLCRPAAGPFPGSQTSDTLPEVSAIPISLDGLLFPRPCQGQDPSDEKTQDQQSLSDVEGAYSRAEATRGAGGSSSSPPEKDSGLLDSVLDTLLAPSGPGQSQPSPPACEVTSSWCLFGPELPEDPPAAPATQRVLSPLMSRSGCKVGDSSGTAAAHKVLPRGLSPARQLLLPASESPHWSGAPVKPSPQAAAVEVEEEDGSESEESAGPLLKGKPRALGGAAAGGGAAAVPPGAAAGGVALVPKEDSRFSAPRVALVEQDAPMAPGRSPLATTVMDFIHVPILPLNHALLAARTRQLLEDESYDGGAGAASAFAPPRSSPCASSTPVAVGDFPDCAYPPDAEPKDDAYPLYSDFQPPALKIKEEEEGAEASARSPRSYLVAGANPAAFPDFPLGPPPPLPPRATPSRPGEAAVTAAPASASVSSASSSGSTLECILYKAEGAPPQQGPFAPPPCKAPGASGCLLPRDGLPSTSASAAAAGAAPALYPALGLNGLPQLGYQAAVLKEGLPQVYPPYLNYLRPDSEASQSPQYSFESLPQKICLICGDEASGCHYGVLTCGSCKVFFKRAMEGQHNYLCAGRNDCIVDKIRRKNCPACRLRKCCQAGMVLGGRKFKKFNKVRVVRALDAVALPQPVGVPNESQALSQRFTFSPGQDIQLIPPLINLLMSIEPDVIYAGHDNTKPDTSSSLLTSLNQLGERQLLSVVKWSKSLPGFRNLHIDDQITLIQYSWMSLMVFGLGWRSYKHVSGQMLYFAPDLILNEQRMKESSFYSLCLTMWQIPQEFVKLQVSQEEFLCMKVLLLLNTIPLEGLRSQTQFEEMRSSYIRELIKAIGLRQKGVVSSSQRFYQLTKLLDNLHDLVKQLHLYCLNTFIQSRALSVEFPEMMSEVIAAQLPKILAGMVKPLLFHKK
Sequence of Estrogen receptor beta (Homo sapiens) (Q92731 whole entry, looked up): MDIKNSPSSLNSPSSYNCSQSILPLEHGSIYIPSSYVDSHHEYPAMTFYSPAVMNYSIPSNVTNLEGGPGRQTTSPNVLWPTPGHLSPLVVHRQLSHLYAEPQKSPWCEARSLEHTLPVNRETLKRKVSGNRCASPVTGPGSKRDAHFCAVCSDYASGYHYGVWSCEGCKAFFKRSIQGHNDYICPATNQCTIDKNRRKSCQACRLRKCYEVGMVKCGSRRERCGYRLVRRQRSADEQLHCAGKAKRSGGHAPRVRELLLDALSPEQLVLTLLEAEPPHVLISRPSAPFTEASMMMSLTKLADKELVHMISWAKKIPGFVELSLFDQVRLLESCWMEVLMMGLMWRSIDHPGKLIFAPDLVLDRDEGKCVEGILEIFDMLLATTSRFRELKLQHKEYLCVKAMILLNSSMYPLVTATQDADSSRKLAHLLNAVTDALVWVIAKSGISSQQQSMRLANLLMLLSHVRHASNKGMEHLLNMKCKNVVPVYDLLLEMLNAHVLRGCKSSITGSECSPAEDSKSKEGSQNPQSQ

For `CC(C)COC(=O)c1ccccc1C(=O)OCC(C)C`, the Potency result in assay [1], in assay [2], in assay [3], in assay [4], in assay [5] and in assay [6] was “inactive” in each case. The Potency entry in assay [7], in assay [8], in [9], in assay [10], in [11] and in [12] was “inactive” throughout. Further, the Potency entry in [13], in assay [14], in [15] and in assay [16] was “inactive” throughout. The call in assay [17] was inactive.

Consider `Cc1ccc([N+](=O)[O-])cc1`, for which the Potency result in assay [1], in assay [2], in [3], in assay [4], in assay [5] and in [6] was “inactive” throughout. Also, the Potency entry in assay [7], in assay [8], in assay [9], in assay [10], in assay [18] and in assay [11] was “inactive” in each case. In addition, the Potency entry in assay [12], in [13], in [19], in [14] and in assay [16] was “inactive” throughout. In addition, the compound was called inactive in assay [17].

Turning to `CC(C)CON=O`, the Potency entry in assay [1], in assay [2], in assay [3], in assay [4], in assay [5] and in assay [6] was “inactive” in each case. The Potency entry in assay [7], in assay [8], in [9], in [10], in assay [18] and in assay [11] was “inactive” each time. The Potency result in [12], in assay [13] and in assay [14] was “inactive” in each case.

In the case of `c1ccc2c(c1)Nc1ccccc1S2`, the Potency result in [1], in [2], in assay [3], in assay [4], in assay [5] and in assay [6] was “inactive” in each case. Moreover, the Potency entry in assay [7], in [10], in assay [12], in [13], in assay [14] and in assay [15] was “inactive” in each case. Further, in [16], the Potency result was “inactive”. Further, the Potency in assay [18] was 1.54 µM (active) and inactive. Besides, in assay [17], the result was inactive.

Source of the values: PubChem BioAssay (Tox21).
